{"source": "PubChem BioAssay AID1159580", "about": "(chemical genetic matrix, 2015)", "test": "chemical genetic growth profiling, strain panel (AID 1159580);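 note: tested at 20 µM; growth read once vehicle control cultures reached saturation at 30 °C; 1 = growth at the plate median or of vehicle wells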", "settings": "growth OD", "note": "Hit rate of the full screen: of about 5,500 compounds, about 2,000 (36%) were called active. Another 18% or so got no clear call; they are omitted. The list shows a part of the results. A number with no mark means an inactive call. Cut-off read from the data, not from the text of the source: active = normalized growth mostly below about 0.91 (no sharp cut-off); inconclusive = no clear call, values can overlap the other calls; inactive = mostly above about 0.92."}
{"compound": "CN(Cc1cnc2nc(N)nc(N)c2n1)c1ccc(C(=O)NC(CCC(=O)O)C(=O)O)cc1", "note": "(stereo unspecified)", "values": [{"measurement": "normalized growth", "setting": "S. cerevisiae deletion strains, locus YJR066W, strain TOR1, stronger effect = lower value", "result": "0.0866 (active)"}, {"measurement": "normalized growth", "setting": "S. cerevisiae deletion strains, locus YKL009W, strain mrt4, stronger effect = lower value", "result": "0.527 (active)"}, {"measurement": "normalized growth", "setting": "S. cerevisiae deletion strains, locus YKL068W, stronger effect = lower value", "result": "0.513 (active)"}, {"measurement": "normalized growth", "setting": "S. cerevisiae deletion strains, locus YKL085W, strain MDH1 (second series), stronger effect = lower value", "result": "0.311 (active)"}, {"measurement": "normalized growth", "setting": "S. cerevisiae deletion strains, locus YKL085W, strain MDH1, stronger effect = lower value", "result": "0.311 (active)"}, {"measurement": "normalized growth", "setting": "S. cerevisiae deletion strains, locus YKL160W, strain elf1, stronger effect = lower value", "result": 0.94}, {"measurement": "normalized growth", "setting": "S. cerevisiae deletion strains, locus YKR001C, strain vps1, stronger effect = lower value", "result": 0.953}, {"measurement": "normalized growth", "setting": "S. cerevisiae deletion strains, locus YKR026C, strain gcn3, stronger effect = lower value", "result": 0.934}, {"measurement": "normalized growth", "setting": "S. cerevisiae deletion strains, locus YKR091W, strain srl3, stronger effect = lower value", "result": 0.94}, {"measurement": "normalized growth", "setting": "S. cerevisiae deletion strains, locus YLL001W, strain dnm1, stronger effect = lower value", "result": "0.873 (active)"}, {"measurement": "normalized growth", "setting": "S. cerevisiae deletion strains, locus YLL026W, stronger effect = lower value", "result": 0.935}, {"measurement": "normalized growth", "setting": "S. cerevisiae deletion strains, locus YLL041C, strain sdh2, stronger effect = lower value", "result": 0.955}, {"measurement": "normalized growth", "setting": "S. cerevisiae deletion strains, locus YLR027C, strain aat2, stronger effect = lower value", "result": 0.94}, {"measurement": "normalized growth", "setting": "S. cerevisiae deletion strains, locus YLR039C, strain RIC1, stronger effect = lower value", "result": 0.909}, {"measurement": "normalized growth", "setting": "S. cerevisiae deletion strains, locus YLR058C, strain SHM2, stronger effect = lower value", "result": 0.99}, {"measurement": "normalized growth", "setting": "S. cerevisiae deletion strains, locus YLR102C, strain apc9, stronger effect = lower value", "result": 0.993}, {"measurement": "normalized growth", "setting": "S. cerevisiae deletion strains, locus YLR113W, strain HOG1, stronger effect = lower value", "result": "0.247 (active)"}, {"measurement": "normalized growth", "setting": "S. cerevisiae deletion strains, locus YLR221C, strain rsa3, stronger effect = lower value", "result": "0.816 (active)"}, {"measurement": "normalized growth", "setting": "S. cerevisiae deletion strains, locus YLR258W, strain gsy2, stronger effect = lower value", "result": 0.923}, {"measurement": "normalized growth", "setting": "S. cerevisiae deletion strains, locus YLR262C, strain YPT6 (second series), stronger effect = lower value", "result": 0.952}, {"measurement": "normalized growth", "setting": "S. cerevisiae deletion strains, locus YLR262C, strain YPT6, stronger effect = lower value", "result": 0.958}, {"measurement": "normalized growth", "setting": "S. cerevisiae deletion strains, locus YLR268W, strain sec22, stronger effect = lower value", "result": 0.984}, {"measurement": "normalized growth", "setting": "S. cerevisiae deletion strains, locus YLR320W, strain mms22, stronger effect = lower value", "result": "0.789 (active)"}, {"measurement": "normalized growth", "setting": "S. cerevisiae deletion strains, locus YLR330W, strain CHS5, stronger effect = lower value", "result": 0.973}, {"measurement": "normalized growth", "setting": "S. cerevisiae deletion strains, locus YLR342W, strain FKS1 (second series), stronger effect = lower value", "result": 1.01}, {"measurement": "normalized growth", "setting": "S. cerevisiae deletion strains, locus YLR342W, strain FKS1, stronger effect = lower value", "result": 0.928}, {"measurement": "normalized growth", "setting": "S. cerevisiae deletion strains, locus YLR357W, strain rsc2, stronger effect = lower value", "result": 0.943}, {"measurement": "normalized growth", "setting": "S. cerevisiae deletion strains, locus YLR370C, strain arc18, stronger effect = lower value", "result": "0.877 (active)"}, {"measurement": "normalized growth", "setting": "S. cerevisiae deletion strains, locus YLR371W, strain rom2, stronger effect = lower value", "result": 1.01}, {"measurement": "normalized growth", "setting": "S. cerevisiae deletion strains, locus YLR384C, strain iki3, stronger effect = lower value", "result": "0.88 (active)"}, {"measurement": "normalized growth", "setting": "S. cerevisiae deletion strains, locus YLR418C, strain cdc73, stronger effect = lower value", "result": 0.96}, {"measurement": "normalized growth", "setting": "S. cerevisiae deletion strains, locus YML016C, strain PPZ1, stronger effect = lower value", "result": 1.01}, {"measurement": "normalized growth", "setting": "S. cerevisiae deletion strains, locus YML032C, strain rad52, stronger effect = lower value", "result": 0.986}, {"measurement": "normalized growth", "setting": "S. cerevisiae deletion strains, locus YML120C, strain ndi1, stronger effect = lower value", "result": "0.813 (active)"}, {"measurement": "normalized growth", "setting": "S. cerevisiae deletion strains, locus YML124C, strain tub3, stronger effect = lower value", "result": 0.974}, {"measurement": "normalized growth", "setting": "S. cerevisiae deletion strains, locus YMR058W, strain fet3, stronger effect = lower value", "result": "0.893 (active)"}, {"measurement": "normalized growth", "setting": "S. cerevisiae deletion strains, locus YMR078C, strain ctf18, stronger effect = lower value", "result": 0.986}, {"measurement": "normalized growth", "setting": "S. cerevisiae deletion strains, locus YMR125W, strain sto1, stronger effect = lower value", "result": 0.95}, {"measurement": "normalized growth", "setting": "S. cerevisiae deletion strains, locus YMR129W, stronger effect = lower value", "result": 0.948}, {"measurement": "normalized growth", "setting": "S. cerevisiae deletion strains, locus YMR205C, strain PFK2, stronger effect = lower value", "result": 0.948}, {"measurement": "normalized growth", "setting": "S. cerevisiae deletion strains, locus YMR223W, strain ubp8, stronger effect = lower value", "result": 0.953}, {"measurement": "normalized growth", "setting": "S. cerevisiae deletion strains, locus YMR231W, strain pep5, stronger effect = lower value", "result": "0.923 (active)"}, {"measurement": "normalized growth", "setting": "S. cerevisiae deletion strains, locus YMR263W, strain SAP30, stronger effect = lower value", "result": 0.987}, {"measurement": "normalized growth", "setting": "S. cerevisiae deletion strains, locus YMR307W, strain GAS1, stronger effect = lower value", "result": 1.02}, {"measurement": "normalized growth", "setting": "S. cerevisiae deletion strains, locus YNL067W, strain RPL9B, stronger effect = lower value", "result": 0.963}, {"measurement": "normalized growth", "setting": "S. cerevisiae deletion strains, locus YNL071W, strain lat1, stronger effect = lower value", "result": 0.961}, {"measurement": "normalized growth", "setting": "S. cerevisiae deletion strains, locus YNL153C, strain GIM3, stronger effect = lower value", "result": 0.974}, {"measurement": "normalized growth", "setting": "S. cerevisiae deletion strains, locus YNL175C, strain NOP13, stronger effect = lower value", "result": 0.975}, {"measurement": "normalized growth", "setting": "S. cerevisiae deletion strains, locus YNL183C, strain NPR1, stronger effect = lower value", "result": "0.112 (active)"}, {"measurement": "normalized growth", "setting": "S. cerevisiae deletion strains, locus YNL197C, strain WHI3, stronger effect = lower value", "result": 0.976}, {"measurement": "normalized growth", "setting": "S. cerevisiae deletion strains, locus YNL209W, strain ssb2, stronger effect = lower value", "result": "0.913 (active)"}, {"measurement": "normalized growth", "setting": "S. cerevisiae deletion strains, locus YNL224C, strain SQS1, stronger effect = lower value", "result": 0.977}, {"measurement": "normalized growth", "setting": "S. cerevisiae deletion strains, locus YNL233W, strain BNI4, stronger effect = lower value", "result": 0.98}, {"measurement": "normalized growth", "setting": "S. cerevisiae deletion strains, locus YNL248C, strain rpa49, stronger effect = lower value", "result": 0.925}, {"measurement": "normalized growth", "setting": "S. cerevisiae deletion strains, locus YNL250W, strain rad50, stronger effect = lower value", "result": "0.195 (active)"}, {"measurement": "normalized growth", "setting": "S. cerevisiae deletion strains, locus YNL271C, strain bni1, stronger effect = lower value", "result": "0.291 (active)"}, {"measurement": "normalized growth", "setting": "S. cerevisiae deletion strains, locus YNL298W, strain CLA4, stronger effect = lower value", "result": "0.385 (active)"}, {"measurement": "normalized growth", "setting": "S. cerevisiae deletion strains, locus YNL307C, strain MCK1, stronger effect = lower value", "result": 1.01}, {"measurement": "normalized growth", "setting": "S. cerevisiae deletion strains, locus YNL322C, strain KRE1 (second series), stronger effect = lower value", "result": "0.512 (active)"}, {"measurement": "normalized growth", "setting": "S. cerevisiae deletion strains, locus YNL322C, strain KRE1, stronger effect = lower value", "result": 0.971}, {"measurement": "normalized growth", "setting": "S. cerevisiae deletion strains, locus YNR049C, strain mso1, stronger effect = lower value", "result": 0.921}, {"measurement": "normalized growth", "setting": "S. cerevisiae deletion strains, locus YNR052C, strain pop2, stronger effect = lower value", "result": 0.951}, {"measurement": "normalized growth", "setting": "S. cerevisiae deletion strains, locus YOL012C, strain htz1", "result": 1.38}, {"measurement": "normalized growth", "setting": "S. cerevisiae deletion strains, locus YOL147C, strain pex11, stronger effect = lower value", "result": 0.982}, {"measurement": "normalized growth", "setting": "S. cerevisiae deletion strains, locus YOR001W, strain rrp6, stronger effect = lower value", "result": 0.929}, {"measurement": "normalized growth", "setting": "S. cerevisiae deletion strains, locus YOR061W, strain CKA2, stronger effect = lower value", "result": 0.99}, {"measurement": "normalized growth", "setting": "S. cerevisiae deletion strains, locus YOR069W, strain VPS5, stronger effect = lower value", "result": 0.987}, {"measurement": "normalized growth", "setting": "S. cerevisiae deletion strains, locus YOR070C, strain gyp1, stronger effect = lower value", "result": 0.934}, {"measurement": "normalized growth", "setting": "S. cerevisiae deletion strains, locus YOR080W, strain dia2, stronger effect = lower value", "result": "0.902 (active)"}, {"measurement": "normalized growth", "setting": "S. cerevisiae deletion strains, locus YOR083W, strain WHI5 (second series), stronger effect = lower value", "result": 0.984}, {"measurement": "normalized growth", "setting": "S. cerevisiae deletion strains, locus YOR083W, strain WHI5, stronger effect = lower value", "result": 0.908}, {"measurement": "normalized growth", "setting": "S. cerevisiae deletion strains, locus YOR106W, strain vam3, stronger effect = lower value", "result": "0.801 (active)"}, {"measurement": "normalized growth", "setting": "S. cerevisiae deletion strains, locus YOR136W, strain idh2, stronger effect = lower value", "result": 0.995}, {"measurement": "normalized growth", "setting": "S. cerevisiae deletion strains, locus YOR144C, strain elg1, stronger effect = lower value", "result": 0.975}, {"measurement": "normalized growth", "setting": "S. cerevisiae deletion strains, locus YOR184W, strain ser1, stronger effect = lower value", "result": 0.968}, {"measurement": "normalized growth", "setting": "S. cerevisiae deletion strains, locus YOR231W, strain MKK1, stronger effect = lower value", "result": "0.193 (active)"}, {"measurement": "normalized growth", "setting": "S. cerevisiae deletion strains, locus YOR265W, strain rbl2, stronger effect = lower value", "result": "0.911 (active)"}, {"measurement": "normalized growth", "setting": "S. cerevisiae deletion strains, locus YOR270C, strain vph1, stronger effect = lower value", "result": 0.957}, {"measurement": "normalized growth", "setting": "S. cerevisiae deletion strains, locus YOR290C, strain snf2, stronger effect = lower value", "result": "0.845 (active)"}, {"measurement": "normalized growth", "setting": "S. cerevisiae deletion strains, locus YOR316C, strain cot1, stronger effect = lower value", "result": 0.984}, {"measurement": "normalized growth", "setting": "S. cerevisiae deletion strains, locus YPL051W, strain arl3, stronger effect = lower value", "result": 0.984}, {"measurement": "normalized growth", "setting": "S. cerevisiae deletion strains, locus YPL078C, strain atp4, stronger effect = lower value", "result": 0.947}, {"measurement": "normalized growth", "setting": "S. cerevisiae deletion strains, locus YPL106C, strain sse1, stronger effect = lower value", "result": 0.947}, {"measurement": "normalized growth", "setting": "S. cerevisiae deletion strains, locus YPL240C, strain hsp82, stronger effect = lower value", "result": 0.957}, {"measurement": "normalized growth", "setting": "S. cerevisiae deletion strains, locus YPL256C, strain CLN2, stronger effect = lower value", "result": "0.227 (active)"}, {"measurement": "normalized growth", "setting": "S. cerevisiae deletion strains, locus YPR119W, strain clb2, stronger effect = lower value", "result": 0.989}, {"measurement": "normalized growth", "setting": "S. cerevisiae deletion strains, locus YPR141C, strain kar3, stronger effect = lower value", "result": "0.345 (active)"}, {"measurement": "normalized growth", "setting": "S. cerevisiae deletion strains, locus YPR163C, strain tif3, stronger effect = lower value", "result": 0.985}, {"measurement": "normalized growth", "setting": "S. cerevisiae deletion strains, locus YPR167C, strain met16, stronger effect = lower value", "result": 0.975}, {"measurement": "normalized growth", "setting": "S. cerevisiae deletion strains, strain wtn01, stronger effect = lower value", "result": 0.97}, {"measurement": "normalized growth", "setting": "S. cerevisiae strains, strain wild type, stronger effect = lower value", "result": 0.973}]}
